Assay outcomes: PubChem, Johns Hopkins Ion Channel Center
KCNQ2 block: rat KCNQ2 potassium channel inhibitors, primary screen, cell-based, CHO-K1, FluxOR thallium flux, B-score; B-score at 10 µM; Potassium voltage-gated channel subfamily KQT member 2 (Rattus norvegicus), O88943; 20 min; stronger effect = lower value; 1.1% of 310,000 active;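 active = fluorescence ratio B-score at most minus 3 library SDs, with starting brightness B-score within 2 library SDs, cut at about -5.5 in these data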
Target sequence (O88943 whole entry, looked up): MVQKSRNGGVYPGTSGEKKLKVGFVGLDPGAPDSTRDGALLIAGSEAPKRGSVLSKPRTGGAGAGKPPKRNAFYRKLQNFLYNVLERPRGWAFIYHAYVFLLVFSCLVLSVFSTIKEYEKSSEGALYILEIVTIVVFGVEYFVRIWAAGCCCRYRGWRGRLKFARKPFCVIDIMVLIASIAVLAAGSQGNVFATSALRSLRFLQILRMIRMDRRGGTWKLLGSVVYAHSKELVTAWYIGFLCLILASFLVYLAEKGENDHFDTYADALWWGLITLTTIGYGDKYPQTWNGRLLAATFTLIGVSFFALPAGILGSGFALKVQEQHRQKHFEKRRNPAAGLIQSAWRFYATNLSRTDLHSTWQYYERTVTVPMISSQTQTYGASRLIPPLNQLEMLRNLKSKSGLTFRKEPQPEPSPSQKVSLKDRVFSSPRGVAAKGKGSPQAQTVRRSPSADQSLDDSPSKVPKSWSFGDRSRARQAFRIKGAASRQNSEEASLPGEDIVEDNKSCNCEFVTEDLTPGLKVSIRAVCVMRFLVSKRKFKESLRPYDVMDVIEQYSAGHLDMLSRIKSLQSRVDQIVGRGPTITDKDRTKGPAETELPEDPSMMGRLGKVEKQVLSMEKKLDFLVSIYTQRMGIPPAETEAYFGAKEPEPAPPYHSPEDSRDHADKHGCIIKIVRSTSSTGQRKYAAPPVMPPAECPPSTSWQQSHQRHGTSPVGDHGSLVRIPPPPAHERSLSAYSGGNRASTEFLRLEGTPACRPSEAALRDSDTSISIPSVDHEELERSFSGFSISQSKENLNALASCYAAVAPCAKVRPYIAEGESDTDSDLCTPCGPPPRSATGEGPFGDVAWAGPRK
KCNQ2 enhance: potentiators of rat KCNQ2 potassium channel. Potassium voltage-gated channel subfamily KQT member 2 (Rattus norvegicus), O88943. CHO-K1 KCNQ2, FluxOR thallium flux fluorescence; stronger effect = higher value. B-score at 10 µM. 0.54% of 310,000 active;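 active = fluorescence ratio B-score at least 3 SD of library B-scores, with initial fluorescence B-score within 3 of them, cut at about 5.3 in these data; same plate scores as AID 2156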;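 note: B-score of peak minus minimum over baseline fluorescence ratio after K+ and Tl+ stimulus; positive B-score means potentiation of KCNQ2 with more thallium influx and brighter signal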
Numbers without * were called inactive; i = inactive; · = no result shown. Rows were chosen to be rich in hits. Some 1.6% of all compounds tested hit in one or more screens of this group.

SMILES	KCNQ2 block	KCNQ2 enhance
Cc1ccc2c(CN3C(=O)NC4(CCCCC4)C3=O)cc(=O)oc2c1C	-6.57*	-6.57
CN(C1=C(NC(=O)c2ccccc2)C(=O)c2ccccc2C1=O)C1CCS(=O)(=O)C1 (centres undefined)	i	3.53
Cc1ccc(C)c(OC(=O)c2cccnc2)c1	i	·
CC(C)Cn1cc(C(=O)N2CCN(c3ccccn3)CC2)c2c3ccccc3n(C)c2c1=O	-5.74*	-5.74
CCc1noc(C)c1C(=O)N(C)CC(=O)Nc1ccc(Br)cc1C	i	0.12
C/C(=N\Nc1nc2ccccc2[nH]1)c1ccc(Cl)s1	i	13.4*
O=C(O)CCC(=O)N1CCN(c2cccc(Cl)c2)CC1	i	0.8
COC(=O)c1nn(C23CC4CC(CC(C4)C2)C3)c2c1C(=O)N(c1ccc(Br)cc1)C2=O	-6.45*	-6.45
C/C(=N\Nc1nc2ccccc2[nH]1)c1ccc(C)o1	i	0.11
CC(C)c1ccc(/C=C(\c2nc3ccccc3[nH]2)S(=O)(=O)c2ccccc2)cc1	i	·
Cc1ccccc1NC(=O)OCCN1CCN(Cc2ccccc2)CCC1=O	-6.35*	-6.35
CC1C(=O)N2CCCc3cc(S(=O)(=O)N(C)c4ccccc4)cc1c32 (centres undefined)	i	·
COc1ccc(Br)cc1/C=C/C(=O)NC(=S)Nc1ccc(CN2CCOCC2)cc1	-6.33*	-6.33
Cc1cc(C(=O)CCC(=O)N(C)CC(=O)Nc2ccccc2Br)c(C)s1	i	0.92
COc1ccc(CCNC(=S)Nc2cccc3ccccc23)cc1	i	·
O=C1CC(c2cccc(Cl)c2)CC(O)=C1C=NC1CCCC1 (centres undefined)	-6.76*	-6.76
Cc1ccc(N=Nc2ccc(O)c3ncccc23)cc1C	i	2.79
CC(c1ccco1)N(C(=O)c1cccc(Br)c1)c1ccccn1 (centres undefined)	i	0.03
CC(=O)N1CCN(S(=O)(=O)c2c(C)n(C)c(=O)n(C)c2=O)CC1	i	0.06
COc1ccc(NC(=S)NCCc2ccccc2)c(C)c1	i	·
O=C(NCC(=O)N(Cc1ccccc1)C(C(=O)NCC1CCCO1)c1ccccc1)c1cccs1 (centres undefined)	-5.57*	-5.57
COc1cccc(OCc2ccc(C(=O)NCC3CCCO3)cc2)c1 (centres undefined)	i	·
O=C(c1cc(-c2cccc(Br)c2)nc2ccccc12)N1CCCC1	i	·
Cc1ccc(C)c(S(=O)(=O)NNC(=O)c2sc(NS(=O)(=O)c3ccccc3)nc2C)c1	i	·
O=C1CC(c2cc(-c3ccccc3)no2)C1	i	0.64
SMILES	KCNQ2 block	KCNQ2 enhance
COc1ccc(C(=O)/C=C/c2cn(CC(O)CN3CCN(C)CC3)c3ccccc23)cc1OC (centres undefined)	i	·
CC1=C(C(=O)Nc2ccccc2F)C(c2ccsc2)C2=C(CC(c3ccccc3)CC2=O)N1 (centres undefined)	-6.07*	-6.07
CCCCOc1ccc(C(=O)N(C)CC(=O)Nc2ccc(C)cc2)cc1	i	0.43
NC(=O)c1cccnc1Oc1ccc(Cl)cc1	i	·
CCOC(=O)/C(C(=O)Nc1ccc(Cl)cc1Cl)=C1/NC(C)(C)Cc2ccccc21	-6.3*	-6.3
O=C(NCCOc1ccc(Cl)cc1)c1ccc2ccccc2n1	-6.3*	-6.3
CC(C)Cn1c2c(c(O)c(C(=O)Nn3c(Cc4ccccc4)nc4ccccc4c3=O)c1=O)CCCC2	-6.26*	-6.26
O=c1oc(-c2ccccc2NS(=O)(=O)c2ccc3ccccc3c2)nc2ccccc12	i	0.06
CCN(CC)S(=O)(=O)c1cccc(NC(=O)COc2ccc(C#N)cc2OC)c1	i	7.54*
CCOc1ccc(NC(=O)CSc2nnc(-c3cc(C)[nH]n3)n2N)cc1	i	·
Cc1cc(=O)[nH]c(SCC(=O)N2CCCCC2)n1	i	·
CC1(C)CC(c2nc(-c3ccc(Cl)cc3)cs2)CCS1 (centres undefined)	-6.36*	-6.36
COc1cc(C2C3C(=O)N(Cc4ccccc4)C(=O)C3ON2c2ccccc2)cc(OC)c1OC (centres undefined)	-6.36*	-6.36
Nc1ccccc1C(=O)NNc1ncc(C(F)(F)F)cc1Cl	i	·
CCCN1C(=O)/C(=C/c2ccc(C)s2)SC1=Nc1ccc(OC)cc1	-6.17*	-6.17
CC(C)OC(=O)C(C)(C)Oc1ccc(C(=O)c2ccc(Cl)cc2)cc1	-8.13*	-8.13
O=C1N/C(=N/O)S/C1=C/c1cccc([N+](=O)[O-])c1	i	2.1
C=CCn1c(O)c(N=NC(=S)Nc2cccc(OC)c2)c2ccccc21	i	11.8*
CCOC(=O)c1c(NC(=O)c2ccccc2N(C)S(=O)(=O)c2ccccc2)sc2c1CCCC2	i	·
COc1ccc2oc(=N)c(C(=O)Nc3cccc(C)c3C)cc2c1	i	·
COc1ccc(Cl)cc1/C=N/NC(=O)c1c(-c2ccccc2)noc1C	-6.17*	-6.17
Cn1cnnc1Sc1ccc(C(=O)OCC(=O)NC2CC2)cc1[N+](=O)[O-]	i	1.21
Cc1ccc(N2C(=O)N(CC(=O)NC(c3ccccc3)c3ccccc3)C(=O)C2C)cc1 (centres undefined)	-5.96*	-5.96
O=C(Cc1ccsc1)NNC(=O)c1ccc(F)cc1	i	1.71
CCOc1ccccc1C(=O)NC(C(=O)NCc1ccccc1OC)C(C)C (centres undefined)	-6.23*	-6.23
SMILES	KCNQ2 block	KCNQ2 enhance
O=C(COc1ccc(Cl)cc1)NNC(=O)c1cccnc1	i	0.22
CCCCCNCC(=O)Nc1cccc(C(=O)Nc2cccc(C(F)(F)F)c2)c1	i	·
Cn1cc(CN2CCC(n3nccc3NC(=O)C3CCCC3)CC2)cn1	i	0.17
CCCNC(=O)c1ccc(COc2ccc(CCC)cc2OC)o1	i	0.2
Clc1ccc(CN(CC2CCCO2)C(c2cccs2)c2nnnn2C2CCCC2)cc1 (centres undefined)	i	·
Cc1c(NC(=O)COC(=O)c2cc(-c3cccc4ccccc34)nc3ccccc23)c(=O)n(-c2ccccc2)n1C	i	·
Cc1cc(C)n(-c2cccc(CN(C)Cc3nc(-c4cnccn4)no3)c2)n1	i	·
O=C1N(c2ccccc2)C[C@@H]2C[C@@H](c3cc4ccccc4o3)N3CCC[C@@]123	i	·
Cc1nc(NC(=O)c2ccccc2)sc1-c1csc(Nc2cccc(F)c2)n1	i	0.54
O=C(Cn1nc(C(=O)O)c2ccccc2c1=O)Nc1ccc2c(c1)C(=O)c1ccccc1C2=O	i	·
CC(=O)NC1=C(NC2CCS(=O)(=O)C2)C(=O)c2ccccc2C1=O (centres undefined)	i	6.08*
Cc1ccc(S(=O)(=O)N2CCN(C(=O)CC(C)n3cncn3)CC2)cc1C (centres undefined)	i	·
Cc1cc(S(=O)(=O)Nc2ccc3ccccc3c2)c(C)s1	i	0.87
COc1ccccc1NS(=O)(=O)c1cc(C(=O)NCC(C)(C)N2CCOCC2)ccc1C	i	6.67*
COc1ccc2c(c1)[nH]c1c(N3CCN(Cc4ccc5c(c4)OCO5)CC3)ncnc12	-8.09*	-8.09
C=CCn1c(SCc2cc(=O)n3ccsc3n2)nc2sc(C)c(C)c2c1=O	-9.03*	-9.03
CCC1(C)Cc2ccccc2-c2c1c(=O)n(Cc1ccccc1)c1nnnn21 (centres undefined)	-6.23*	-6.23
Nc1cccc(P(=O)(c2ccccc2)c2ccccc2)c1	i	·
C[C@H]1CCC[C@@]2(O[C@H](CCO)C[C@@H](O)[C@@H]2O)O1	i	0.63
O=C(CSc1nnc(CNC(=O)c2c(F)cccc2F)o1)Nc1ccc2c(c1)OCCO2	i	·
CC1=C(C(=O)OC2CCCCC2)C(c2cccc([N+](=O)[O-])c2)NC(=O)N1 (centres undefined)	i	1.69
Cc1cc(F)ccc1S(=O)(=O)N1CCCOC1CNC(=O)C(=O)NCc1cccnc1 (centres undefined)	i	·
CCOc1ccccc1N(CC(=O)NCC1CCCO1)C(=O)CCC(=O)Nc1nccs1 (centres undefined)	i	0.49
COc1ccc(CN(CCN(C)C)c2ccccn2)cc1	i	1.28
